Details in all cases: mRNA level, 48 h; actives raise or lower the signal
Read-out in test [1]: Apoptosis regulator Bcl-2 (Homo sapiens) (UniProt P10415)
Nature of the test: LTEA_HepaRG_BCL2: Life Technologies and Expression Analysis (LTEA) Assay for Bcl-2 gene using HepaRG (AID 2283475). The gist of the method: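 Each chemical was tested in duplicate on HepaRG cultures held in serum-free induction medium for 48 h, highest concentration 100 uM with half-log dilutions. Transcript levels came from multiplexed qRT-PCR, normalised to housekeeping genes; activity was scored in either direction relative to DMSO.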

Read-out in test [2]: Bcl-2 (BID) gene, BID (gene 637)
Description: LTEA_HepaRG_BID: Life Technologies and Expression Analysis (LTEA) Assay for Bcl-2 (BID) gene using HepaRG (AID 2283476). The gist of the method:
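Assay used HepaRG hepatic cells treated 48 h in serum-free medium with half-log dilutions from 100 uM. Endpoint: BID mRNA, qRT-PCR, normalized to ACTB/GAPDH/POLR2A.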

Read-out in a further test: Caspase-3 (Homo sapiens) (UniProt P42574)
Description: LTEA_HepaRG_CASP3: Life Technologies and Expression Analysis (LTEA) Assay for cysteine-aspartic acid protease (CASP3) using HepaRG (AID 2283477). The gist of the method:
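Differentiated human HepaRG cells in serum-free induction medium were exposed 48 h to 8-point half-log concentrations from 100 uM (0.5% DMSO vehicle). CASP3 mRNA was measured by qRT-PCR, normalised to ACTB, GAPDH and POLR2A, with bidirectional fitting against DMSO.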

Read-out in test [3]: Cytochrome P450 (CYP24A1), CYP24A1 (gene 1591)
Nature of the test: LTEA_HepaRG_CYP24A1: Life Technologies and Expression Analysis (LTEA) Assay for Cytochrome P450 (CYP24A1) using HepaRG (AID 2283478). The gist of the method:
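Differentiated HepaRG cells, pre-cultured 48 h, were exposed in duplicate for 48 h in serum-free induction medium to 8 half-log concentrations (top 100 uM, 0.5% DMSO). CYP24A1 mRNA was quantified by TaqMan qRT-PCR, normalized to ACTB/GAPDH/POLR2A, fitted bidirectionally versus DMSO.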

Read-out in test [4]: Cytochrome P450 (CYP1A2), CYP1A2 (gene 1544)
Nature of the test: LTEA_HepaRG_CYP1A2: Life Technologies and Expression Analysis (LTEA) Assay for Cytochrome P450 (CYP1A2) using HepaRG (AID 2283479). The gist of the method:
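Differentiated human HepaRG cells in serum-free induction medium were exposed in duplicate for 48 h to 8-point half-log concentrations up to 100 uM in 0.5% DMSO. CYP1A2 mRNA measured by qRT-PCR, normalized to ACTB, GAPDH, POLR2A; bidirectional fit vs DMSO.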

Read-out in test [5]: cysteine-aspartic acid protease (CASP8), CASP8 (gene 841)
Description: LTEA_HepaRG_CASP8: Life Technologies and Expression Analysis (LTEA) Assay for cysteine-aspartic acid protease (CASP8) using HepaRG (AID 2283480). The gist of the method: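 qRT-PCR readout of CASP8 mRNA, normalized to three housekeeping genes, after 48 h chemical exposure of HepaRG cells; 8-point half-log series, top 100 uM, 0.5% DMSO vehicle. Bidirectional curve fitting against DMSO baseline.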

Read-out in test [6]: Cytochrome P450 (CYP2B6), CYP2B6 (gene 1555)
Nature of the test: LTEA_HepaRG_CYP2B6: Life Technologies and Expression Analysis (LTEA) Assay for Cytochrome P450 (CYP2B6) using HepaRG (AID 2283481). The gist of the method: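 Differentiated HepaRG cells, serum-free induction medium, exposed 48 h in duplicate to 8-point half-log concentrations from 100 uM in 0.5% DMSO. CYP2B6 mRNA by qRT-PCR, normalized to ACTB, GAPDH, POLR2A; bidirectional fit versus DMSO.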

Read-out in test [7]: Cytochrome P450 2C19 (Homo sapiens) (UniProt P33261)
Description: LTEA_HepaRG_CYP2C19: Life Technologies and Expression Analysis (LTEA) Assay for CYP2C19 using HepaRG (AID 2283482). The gist of the method: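 Differentiated human HepaRG cells were exposed for 48 h in serum-free induction medium to 8 concentrations (top 100 uM, half-log steps, 0.5% DMSO). CYP2C19 mRNA was measured by qRT-PCR, normalized to ACTB/GAPDH/POLR2A, and fitted bidirectionally against DMSO.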

Read-out in another test: CYP2C8 (gene 1558)
Description: LTEA_HepaRG_CYP2C8: Life Technologies and Expression Analysis (LTEA) Assay for CYP2C8 using HepaRG (AID 2283483). The essentials: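 HepaRG (human liver line), 48 h chemical exposure, 8-pt half-log series from 100 uM, 0.5% DMSO vehicle. Readout: CYP2C8 transcript by qRT-PCR, housekeeping-normalized. Bidirectional fit vs DMSO baseline.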

Read-out in another test: CYP2C9 (gene 1559)
Description: LTEA_HepaRG_CYP2C9: Life Technologies and Expression Analysis (LTEA) Assay for CYP2C9 using HepaRG (AID 2283484). The essentials:
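HepaRG, 48 h dosing, 8-pt half-log series, top 100 uM, 0.5% DMSO vehicle. Read-out: CYP2C9 transcript by TaqMan qRT-PCR, housekeeping-normalized (ACTB/GAPDH/POLR2A). Gain or loss fitted vs DMSO baseline.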

Read-out in another test: CYP2E1 (gene 1571)
Description: LTEA_HepaRG_CYP2E1: Life Technologies and Expression Analysis (LTEA) Assay for CYP2E1 using HepaRG (AID 2283485). The essentials: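 Assay uses 48 h exposure of HepaRG hepatic cells, eight concentrations to 100 uM. Expression of CYP2E1 is quantified by TaqMan qRT-PCR with ACTB, GAPDH and POLR2A normalization; curves fitted in both directions relative to vehicle.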

Read-out in the next test: CYP4A11 (gene 1579)
Description: LTEA_HepaRG_CYP4A11: Life Technologies and Expression Analysis (LTEA) Assay for CYP4A11 using HepaRG (AID 2283486). The essentials:
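Differentiated HepaRG cells, serum-free induction medium, exposed 48 h in duplicate to 8-point half-log series from 100 uM in 0.5% DMSO. CYP4A11 mRNA measured by qRT-PCR, normalized to ACTB, GAPDH, POLR2A; bidirectional fit versus DMSO.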

Read-out in test [8]: Cytochrome P450 3A4 (Homo sapiens) (UniProt P08684)
Nature of the test: LTEA_HepaRG_CYP3A4: Life Technologies and Expression Analysis (LTEA) Assay for CYP3A4 using HepaRG (AID 2283487). The gist of the method:
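HepaRG, 48 h exposure, 8-pt CRC from 100 uM (half-log), 0.5% DMSO, duplicates; serum-free induction medium. Readout: CYP3A4 mRNA, qRT-PCR, ACTB/GAPDH/POLR2A normalization. Bidirectional fit vs DMSO.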

Read-out in test [9]: DNA damage-inducible transcript 3 (DDIT3), DDIT3 (gene 1649)
Nature of the test: LTEA_HepaRG_DDIT3: Life Technologies and Expression Analysis (LTEA) Assay for DNA damage-inducible transcript 3 (DDIT3) using HepaRG (AID 2283488). The gist of the method: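 Eight-point concentration-response (100 uM highest, half-log dilutions) in HepaRG, 48 h, duplicate wells. Endpoint: qRT-PCR mRNA, normalized (ACTB, GAPDH, POLR2A), bidirectional fitting with DMSO as baseline.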

Read-out in test [10]: Pro-epidermal growth factor (Homo sapiens) (UniProt P01133)
Nature of the test: LTEA_HepaRG_EGF: Life Technologies and Expression Analysis (LTEA) Assay for Epidermal growth factor (EGF) using HepaRG (AID 2283489). The essentials: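 Differentiated human HepaRG cells, plated 48 h then switched to serum-free induction medium, were exposed for 48 h to test chemicals (8-point half-log series, top 100 uM, 0.5% DMSO). EGF mRNA was quantified by qRT-PCR, normalized to ACTB, GAPDH, POLR2A.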

Read-out in test [11]: Early growth response protein 1 (EGR1) transcription factor, EGR1 (gene 1958)
Nature of the test: LTEA_HepaRG_EGR1: Life Technologies and Expression Analysis (LTEA) Assay for Early growth response protein 1 (EGR1) transcription factor using HepaRG (AID 2283490). The essentials: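 HepaRG, 48 h exposure, 8-pt half-log series from 100 uM, 0.5% DMSO vehicle; EGR1 transcript by TaqMan qRT-PCR (Fluidigm array), housekeeping-normalized; bidirectional fit relative to DMSO baseline.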

Read-out in test [12]: Ezrin (EZR), EZR (gene 7430)
Description: LTEA_HepaRG_EZR: Life Technologies and Expression Analysis (LTEA) Assay for Ezrin (EZR) using HepaRG (AID 2283491). The essentials: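 Read-out is EZR transcript level by qRT-PCR, normalized to three housekeeping genes and fitted bidirectionally against the DMSO control. Human HepaRG cells received test chemicals for 48 h at eight half-log concentrations up to 100 uM in 0.5% DMSO.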

Read-out in another test: CYP3A5 (gene 1577)
Description: LTEA_HepaRG_CYP3A5: Life Technologies and Expression Analysis (LTEA) Assay for CYP3A5 using HepaRG (AID 2283493). The gist of the method: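 Readout was CYP3A5 mRNA by qRT-PCR. HepaRG cultures were exposed for 48 h in serum-free induction medium to chemicals at up to 100 uM, and responses were fitted in both directions relative to DMSO vehicle.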

Read-out in test [13]: Fatty Acid-Binding Protein 1 (FABP1), FABP1 (gene 2168)
Description: LTEA_HepaRG_FABP1: Life Technologies and Expression Analysis (LTEA) Assay for Fatty Acid-Binding Protein 1 (FABP1) using HepaRG (AID 2283494). The essentials:
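qRT-PCR readout of FABP1 transcript (normalized to three housekeeping genes) after 48 h chemical exposure of HepaRG cells; eight concentrations, half-log steps, max 100 uM, 0.5% DMSO vehicle; gain or loss fitted relative to DMSO baseline.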

Read-out in test [14]: Cytochrome P450 3A7 (Homo sapiens) (UniProt P24462)
Description: LTEA_HepaRG_CYP3A7: Life Technologies and Expression Analysis (LTEA) Assay for CYP3A7 using HepaRG (AID 2283492). The essentials:
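HepaRG cells plated 48 h, then dosed in serum-free induction medium for 48 h at 8 concentrations (top 100 uM, half-log steps, 0.5% DMSO). CYP3A7 mRNA by qRT-PCR, normalised to ACTB/GAPDH/POLR2A; bidirectional fit versus DMSO.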

Activity calls are given as the source filed them. The calls were made as follows: active = hit-call score of the fitted dose curve at least 0.9, where 1 is the maximum; inactive = score below 0.9.

Cytochrome P450 3A4 (Homo sapiens), sequence (P08684 whole entry, looked up): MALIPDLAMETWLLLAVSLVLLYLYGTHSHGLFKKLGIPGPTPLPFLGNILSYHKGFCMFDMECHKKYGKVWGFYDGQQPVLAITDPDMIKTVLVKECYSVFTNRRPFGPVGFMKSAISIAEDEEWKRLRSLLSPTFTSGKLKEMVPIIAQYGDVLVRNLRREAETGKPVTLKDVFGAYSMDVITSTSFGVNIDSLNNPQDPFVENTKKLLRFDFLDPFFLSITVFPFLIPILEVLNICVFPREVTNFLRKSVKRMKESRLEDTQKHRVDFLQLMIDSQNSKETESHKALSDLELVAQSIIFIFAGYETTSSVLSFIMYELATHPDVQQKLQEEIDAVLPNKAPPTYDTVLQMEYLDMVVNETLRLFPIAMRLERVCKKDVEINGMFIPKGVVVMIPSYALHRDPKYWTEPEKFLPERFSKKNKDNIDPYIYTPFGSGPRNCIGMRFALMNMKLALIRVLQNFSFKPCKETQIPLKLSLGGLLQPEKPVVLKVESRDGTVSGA
Apoptosis regulator Bcl-2 (Homo sapiens), sequence (P10415 whole entry, looked up): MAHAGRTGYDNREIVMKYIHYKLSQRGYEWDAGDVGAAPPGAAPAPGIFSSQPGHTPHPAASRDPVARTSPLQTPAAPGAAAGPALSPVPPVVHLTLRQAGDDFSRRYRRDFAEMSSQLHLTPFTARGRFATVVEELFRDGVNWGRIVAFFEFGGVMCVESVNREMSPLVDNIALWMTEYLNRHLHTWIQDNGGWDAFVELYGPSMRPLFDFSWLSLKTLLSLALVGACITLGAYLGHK
Cytochrome P450 2C19 (Homo sapiens), sequence (P33261 whole entry, looked up): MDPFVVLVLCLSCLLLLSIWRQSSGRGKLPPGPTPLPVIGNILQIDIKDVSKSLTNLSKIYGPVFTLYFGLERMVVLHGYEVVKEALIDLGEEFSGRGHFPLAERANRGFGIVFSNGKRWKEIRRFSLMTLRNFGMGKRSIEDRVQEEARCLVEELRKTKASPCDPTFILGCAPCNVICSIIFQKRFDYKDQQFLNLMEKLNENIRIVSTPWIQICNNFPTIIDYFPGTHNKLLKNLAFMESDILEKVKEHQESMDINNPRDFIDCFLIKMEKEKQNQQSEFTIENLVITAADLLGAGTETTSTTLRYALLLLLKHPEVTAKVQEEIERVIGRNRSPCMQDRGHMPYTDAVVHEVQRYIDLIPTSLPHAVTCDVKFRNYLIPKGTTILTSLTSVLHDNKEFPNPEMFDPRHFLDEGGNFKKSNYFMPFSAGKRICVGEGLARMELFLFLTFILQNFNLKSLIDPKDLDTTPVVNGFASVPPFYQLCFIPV
Caspase-3 (Homo sapiens), sequence (P42574 whole entry, looked up): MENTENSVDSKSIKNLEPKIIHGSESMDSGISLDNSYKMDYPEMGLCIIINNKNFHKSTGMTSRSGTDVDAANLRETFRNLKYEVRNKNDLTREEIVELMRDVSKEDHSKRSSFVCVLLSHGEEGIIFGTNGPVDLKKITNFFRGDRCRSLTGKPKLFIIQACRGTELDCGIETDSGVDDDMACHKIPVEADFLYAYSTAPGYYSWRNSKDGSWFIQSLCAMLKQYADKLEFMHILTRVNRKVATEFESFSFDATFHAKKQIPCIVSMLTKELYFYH
Cytochrome P450 3A7 (Homo sapiens), sequence (P24462 whole entry, looked up): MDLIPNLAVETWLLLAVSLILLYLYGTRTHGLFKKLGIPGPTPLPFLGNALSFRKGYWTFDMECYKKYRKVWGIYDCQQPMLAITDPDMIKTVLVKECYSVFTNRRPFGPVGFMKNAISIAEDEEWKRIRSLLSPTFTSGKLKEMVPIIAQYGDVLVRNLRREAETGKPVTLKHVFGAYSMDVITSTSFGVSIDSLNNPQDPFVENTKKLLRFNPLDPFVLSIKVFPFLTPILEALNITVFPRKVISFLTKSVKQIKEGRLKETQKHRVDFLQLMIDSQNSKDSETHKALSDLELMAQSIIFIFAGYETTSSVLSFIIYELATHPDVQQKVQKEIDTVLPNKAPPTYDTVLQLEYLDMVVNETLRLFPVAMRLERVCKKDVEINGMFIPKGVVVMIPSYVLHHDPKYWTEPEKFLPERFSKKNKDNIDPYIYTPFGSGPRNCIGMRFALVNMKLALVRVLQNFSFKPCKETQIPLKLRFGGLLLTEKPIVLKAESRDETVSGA

Usually AC50 stands for the concentration at which the activity in the assay is half-maximal. For the molecule `CC[C@H](C)[C@@H](C(=O)O)n1sc2ccccc2c1=O`, the call (in test [1]; in test [2]; with Caspase-3 (Homo sapiens); in [3]; in test [5]; in test [7]) was inactive. In addition, the call (with CYP2C8 (gene 1558); with CYP2C9 (gene 1559); with CYP2E1 (gene 1571); in the test with CYP4A11 (gene 1579); in test [8]; in test [9]) was inactive. In addition, the call (in test [10]; in [11]; in test [12]; with CYP3A5 (gene 1577); in [13]) was inactive. In addition, the values for the AC50 in test [4] and in test [6] were 50 µM (active) and 10.1 µM (active), respectively.
With `CCCCCCCCC(=O)O`, the result (in test [1]; in test [2]; with Caspase-3 (Homo sapiens); in test [3]; in test [4]; in test [5]) was inactive. Further, the molecule was classed as inactive (in [6]; in test [7]; in the test with CYP2C8 (gene 1558); with CYP2C9 (gene 1559); with CYP2E1 (gene 1571); with CYP4A11 (gene 1579)). Besides, the result in test [8], in test [9], in test [10], in [11], in test [12] and in [14] was inactive. Further, the molecule was called inactive (with CYP3A5 (gene 1577); in [13]).
Regarding `OC1CCCCC1`, the molecule was called inactive (in [1]; in [2]; with Caspase-3 (Homo sapiens); in test [3]; in test [4]; in test [5]). For the same molecule, the result (in [6]; in test [7]; in the test with CYP2C8 (gene 1558); with CYP2C9 (gene 1559); with CYP2E1 (gene 1571); in the test with CYP4A11 (gene 1579)) was inactive. In addition, the molecule was called inactive (in test [8]; in test [9]; in [10]; in test [11]; in [12]; with CYP3A5 (gene 1577)). Further, the outcome in test [13] was inactive.

The record behind these values is PubChem BioAssay (EPA / NIEHS).
